TRPML1 inh: inhibitors of human TRPML1 channel; 0.02% of 390,000 active; activity change, negative = inhibition, % (concentration not given with the values); Q9GZU1; TRPML1-inducible cells, Ca2+ dye fluorescence, FDSS; stronger effect = lower value; inhibition of EC80 agonist-evoked calcium signal; in the data active = activity change below about -50%; inconclusive = between about -30% and that limit;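 note: stimulus is agonist 54-4 at its EC80 concentration; % is set by controls: 0 for no effect and ±100 for the full control effect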
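TRPML1-DL cells, Tet-induced overnight (~16 h, 37 °C) at 1,500 cells/well, were loaded with Ca8 no-wash dye plus quencher for 45-90 min at room temperature. Compounds were pinned during FDSS kinetic reading; agonist 54-4 at EC80 (4 uM final) then added.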
AT treatment: candidate therapy for ataxia-telangiectasia | F2112 A-T fibroblasts, KAP-1 phosphorylation AlphaLISA; neocarzinostatin DNA damage 30 min before lysis | Potency, µM (doses to about 57.5 µM), for inactives: at the highest dose activation, actives largely listed as activators | 0.19% of 320,000 active; note: potency is the fitted concentration of half-maximal effect; % of control where 0% means no effect; nearly all actives have a fitted effect of over 45% in size
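hTERT-immortalized A-T patient fibroblasts (F2112), 500 cells/well in OPTI-MEM, 1% FBS, got compounds for 60 min, then NCS for 30 min at 37C. Lysates were then assayed for phospho-KAP-1 by AlphaLISA (anti-pKAP1 donor, anti-KAP1 acceptor beads), 6 hr at 25C.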
RGS4 inh: blocks human RGS4-accelerated GTP hydrolysis; P49798; Transcreener GDP fluorescence polarization, RGS4-accelerated GTP hydrolysis; Potency, µM (series often up to 114 µM), for the others: at the highest dose activity change, negative = inhibition, most hits filed as inhibitors; 0.039% of 390,000 active; AID 504845; note: potency is the fitted concentration of half-maximal effect; % is set by controls: 0 for no effect and ±100 for the full control effect; nearly all actives have a fitted effect of over 75% in size
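MLSMR compounds (23 nl, pin-transferred) preincubated 10 min at room temperature with a 500nM (2x) first reagent, then RGS4 at 900nM (2x) plus Transcreener GDP mix added; fluorescence polarization (620/688 nm) read before and after 90 min at 30 °C.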
TRPML1 ag: human mucolipin-1 channel agonism | Q9GZU1 | TRPML1-expressing cells, Ca2+ dye fluorescence, FDSS | activation, % (no concentration beside the values) | 0.12% of 410,000 active | AID 624414; in the data active = activation above about 50%; inconclusive = mostly about 30% to 49%; note: 0% is about no effect
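TRPML1-DL cells, Tet-induced overnight (~16 h, 37 degrees C), loaded 45-90 min at room temperature with Ca8 no-wash calcium dye plus quencher. FDSS fluorescence: 10 s baseline, compound pin-transfer, 110 s agonist read, then EC80 54-4 (4uM final) and 110 s antagonist read.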
TRPV1 PAM: enhances activation of the human vanilloid receptor TRPV1. potentiation, % at 8.33 µM. 0.02% of 320,000 active. TRPV1-expressing cells, Fluo-8 calcium influx, capsaicin EC20 potentiation. AID 540277. Q8NER1; in the data active = potentiation above about 80%; inconclusive = between about 30% and that limit; note: 0% is about no effect
Target sequence (Q8NER1 whole entry, looked up): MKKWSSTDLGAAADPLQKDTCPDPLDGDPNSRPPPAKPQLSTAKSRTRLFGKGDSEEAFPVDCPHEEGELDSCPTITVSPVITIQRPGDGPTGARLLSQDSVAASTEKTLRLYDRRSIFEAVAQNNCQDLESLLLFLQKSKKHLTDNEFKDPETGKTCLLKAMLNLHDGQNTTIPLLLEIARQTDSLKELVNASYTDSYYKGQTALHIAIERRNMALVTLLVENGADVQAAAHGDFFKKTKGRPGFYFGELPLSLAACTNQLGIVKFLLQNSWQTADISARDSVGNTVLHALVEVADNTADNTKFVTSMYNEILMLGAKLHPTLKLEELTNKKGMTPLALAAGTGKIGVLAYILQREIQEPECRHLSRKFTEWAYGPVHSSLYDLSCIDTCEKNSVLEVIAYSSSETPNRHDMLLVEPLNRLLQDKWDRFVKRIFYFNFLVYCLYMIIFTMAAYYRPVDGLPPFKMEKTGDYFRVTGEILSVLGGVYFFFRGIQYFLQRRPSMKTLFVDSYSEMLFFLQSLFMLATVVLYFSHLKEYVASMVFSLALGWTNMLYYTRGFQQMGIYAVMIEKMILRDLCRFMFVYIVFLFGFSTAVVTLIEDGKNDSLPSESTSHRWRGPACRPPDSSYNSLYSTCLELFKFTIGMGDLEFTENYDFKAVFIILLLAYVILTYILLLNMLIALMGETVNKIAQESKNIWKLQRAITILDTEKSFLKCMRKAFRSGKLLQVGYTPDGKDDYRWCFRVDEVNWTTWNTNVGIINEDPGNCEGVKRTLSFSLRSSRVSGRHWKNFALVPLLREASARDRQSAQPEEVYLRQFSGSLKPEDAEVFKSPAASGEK
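Cells expressing TRPV1 were dye-loaded with Fluo-8 and read kinetically: 10 s baseline, 3 min after compound (agonist portion), then 2 min after EC20 capsaicin (allosteric enhancer portion). Calcium-bound dye fluorescence at 480/520 nm.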
TRPV1 ag: human TRPV1 agonism; Q8NER1; TRPV1-expressing cells, Fluo-8 calcium influx, agonist mode; activation, % at 8.33 µM; 0.19% of 320,000 active; in the data active = activation above about 80%; inconclusive = between about 30% and that limit; note: 0% is about no effect
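TRPV1-expressing cells were cultured overnight at 35.5C and loaded with Fluo-8 calcium dye for 40 to 90 min at room temperature. After a 10 s baseline, compound was added and calcium influx was read kinetically for 3 min (ex 480/em 520 nm).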
* hit, by the source's call; [ ] = another dose, or the depositor's remark. Sampled rows, rich in hits. Any-hit rate of the full collection: about 0.5%. Unless noted, calls come from the whole dose curve; as a rule, active = well fitted curve in the direction sought with a large enough effect; inconclusive = small, poorly fitted or top-dose-only effect, or another doubt; inactive = no such curve, though single readings can be large; an effect the other way counts as inactive or inconclusive.

Screening CC(C)CC1Nc2ncnc(N3CCCCC3)c2N(Cc2ccc(Br)cc2)C1=O (stereo unspecified) returned TRPML1 inh 13, AT treatment 10%, RGS4 inh -3%, TRPML1 ag 1, TRPV1 PAM 1 and TRPV1 ag 82*.
For O=C1NNC(c2ccccc2)=N/C1=C\c1ccccc1Cl the results were TRPML1 inh -6, AT treatment 3%, RGS4 inh -51%, TRPML1 ag 1, TRPV1 PAM -14 and TRPV1 ag 94*.
For O=C(NCc1ccccn1)C(=O)NCc1ccccn1 the results were TRPML1 inh 2, AT treatment 6%, RGS4 inh -19%, TRPML1 ag -1, TRPV1 PAM 97* and TRPV1 ag -15.
CCN(CC)c1ccc(/C=C/c2ccnc3ccccc23)cc1 was read as TRPML1 ag 54*.
Screening CC(C#Cc1c([C@@H](C)Oc2ccccc2)nnn1Cc1ccccc1)Oc1ccccc1 (stereo partly specified) returned TRPML1 inh -15, AT treatment 14%, RGS4 inh 3%, TRPML1 ag -1, TRPV1 PAM -3 and TRPV1 ag inconclusive.
`CCOc1ccc(Sc2cc(C(=O)NCc3ccccc3Cl)c3ccccc3n2)cc1` gave TRPML1 inh 3, RGS4 inh 17% and TRPML1 ag 1.
For COc1cccc(C2CN(c3ccc(F)cc3F)N=C2c2cccs2)c1OC (stereo unspecified) the results were TRPML1 inh 0, AT treatment 28µM*, RGS4 inh 11%, TRPML1 ag 1, TRPV1 PAM 14 and TRPV1 ag 13.
Screening CC1CCCN(CCCOc2ccc(Br)cc2Cl)C1 (stereo unspecified) returned TRPML1 inh -3, AT treatment -1%, RGS4 inh -8%, TRPML1 ag 0, TRPV1 PAM -7 and TRPV1 ag 1.
`CC(C)(C)c1ccc(C(=O)Nc2ccc(S(N)(=O)=O)cc2)cc1` gave TRPML1 inh -3, AT treatment -5%, RGS4 inh 0%, TRPML1 ag 0, TRPV1 PAM -2 and TRPV1 ag 86*.
O=C(COC(=O)C12CC3CC(CC(C3)C1)C2)Nc1ccc2[nH]c(=O)[nH]c2c1 was read as TRPML1 inh 12, AT treatment 17%, RGS4 inh -19%, TRPML1 ag 0, TRPV1 PAM -2 and TRPV1 ag 92*.
For CCN(CC)c1ccc2cc(C(N)=O)c(=O)oc2c1 the results were TRPML1 inh 0, AT treatment inconclusive, RGS4 inh -10%, TRPML1 ag 0, TRPV1 PAM -8 and TRPV1 ag -5.
O=c1c2ccccc2c(-c2n[nH]c(=S)o2)nn1Cc1ccccc1 was read as TRPML1 inh 4, AT treatment -7%, RGS4 inh -48%[56.9 µM], TRPML1 ag 1, TRPV1 PAM 14 and TRPV1 ag 13.
`CCCCC(=O)NC(=S)Nc1cccc(Cl)c1N1CCCCC1` gave TRPML1 inh -7, AT treatment inconclusive, RGS4 inh -9%, TRPML1 ag 0, TRPV1 PAM -5 and TRPV1 ag 22.
Screening CN(C)c1ccc(/C=C/c2c(Cl)cnc3ccccc23)cc1 returned TRPML1 ag 3.
For CN(C/C=C/c1ccccc1)Cc1cccc2ccccc12 the results were TRPML1 inh -2, AT treatment 40µM*, RGS4 inh -25%, TRPML1 ag 0, TRPV1 PAM 15 and TRPV1 ag -1.
Screening Cc1ccc(-n2c(-c3ccco3)nc3c(cnn3-c3ccccc3Cl)c2=O)cc1 returned TRPML1 inh -3, RGS4 inh -12% and TRPML1 ag -1.
Screening CCCOc1ccc(C(=O)NNC(=S)NC(=O)c2cccs2)cc1 returned TRPML1 inh -7, AT treatment -8%, RGS4 inh -44%, TRPML1 ag 53*, TRPV1 PAM 4 and TRPV1 ag 10.
`CC1CCCC(C)N1CCCNC(=O)Cn1ncc2c3ccccc3n(C)c2c1=O` (stereo unspecified) gave TRPML1 inh -9, AT treatment 7.1µM*, RGS4 inh 6%, TRPML1 ag -1, TRPV1 PAM 9 and TRPV1 ag -1.
Screening N/C(=N\OC(=O)c1ccc(Cl)cc1)c1nonc1N returned TRPML1 inh 16, AT treatment 8%, RGS4 inh -8%, TRPML1 ag 1, TRPV1 PAM -1 and TRPV1 ag 81*.
Screening COc1cccc(/C=N/n2c(SC)nnc2-c2ccccc2)c1O returned TRPML1 inh 48, AT treatment -5%, RGS4 inh -5%, TRPML1 ag 1, TRPV1 PAM -17 and TRPV1 ag 89*.
Cc1cccc(NC(=O)N2CCC(n3nnc4cc(C)ccc43)CC2)c1 was read as TRPML1 inh -3, AT treatment 4%, RGS4 inh 0%, TRPML1 ag 1, TRPV1 PAM -11 and TRPV1 ag inconclusive.
For Cc1noc(/C=C/N(C)C)c1S(=O)(=O)N(C)Cc1ccc(F)cc1 the results were TRPML1 inh -3, AT treatment 32µM*, RGS4 inh -2%, TRPML1 ag 0, TRPV1 PAM 20 and TRPV1 ag -2.
O=C(/C(=C/c1ccc(Cl)cc1)c1nc2ccccc2[nH]1)c1cccs1 was read as TRPML1 inh 32, AT treatment 3.5µM*, RGS4 inh -32%, TRPML1 ag 1, TRPV1 PAM -8 and TRPV1 ag inconclusive.
Screening COc1ccc(Nc2nc(C)nc3c2oc2ccccc23)c(OC)c1 returned TRPML1 inh -3, AT treatment 0%, RGS4 inh -12%, TRPML1 ag 0, TRPV1 PAM -2 and TRPV1 ag inconclusive.
Screening Cc1cccc2cc(C(c3nnnn3C(C)(C)C)N(Cc3ccco3)CC3CCCO3)c(=O)[nH]c12 (stereo unspecified) returned TRPML1 inh -10, AT treatment -4%, RGS4 inh -14%, TRPML1 ag 1, TRPV1 PAM -15 and TRPV1 ag inconclusive.
Screening Cc1nn(Cc2ccc(Cl)cc2)c(C)c1NC(=O)CCCn1nc(C)c([N+](=O)[O-])c1C returned TRPML1 inh 7, RGS4 inh 14%, TRPML1 ag 2, TRPV1 PAM 6 and TRPV1 ag 93*.
